Only some compounds are listed: those with a hit (about 11% of all), similar ones and a draw of the others.
JMJD2A Tudor inh: inhibitors of human JMJD2A Tudor domain; AID 504339; 390,000 tested, 4.4% active; AlphaScreen JMJD2A-Tudor / H3K4me3 peptide binding; Potency, µM (doses to about 114 µM), inactives show at the highest dose activity change, negative = inhibition, most hits filed as inhibitors; O75164; also: potency is read from the fitted curve at half-maximal effect; % is scaled to controls: 0 for no effect and ±100 for the full control effect; nearly all actives have a fitted effect of over 50% in size
PI5P4K alpha inh: PI5P4K alpha (human) kinase inhibition; PI5P4Kalpha enzyme, ADP-Glo luminescence, 60 min; stronger effect = lower value; max response, %; AID 652105; 330,000 tested, 1.2% active; P48426; active = max response of -50% or lower; inconclusive = between -30% and -50%; inactive = -30% or higher; also: value at the top dose of about 77 µM; % is scaled to controls: 0 for no effect and ±100 for the full control effect
Target sequence (P48426 whole entry, looked up): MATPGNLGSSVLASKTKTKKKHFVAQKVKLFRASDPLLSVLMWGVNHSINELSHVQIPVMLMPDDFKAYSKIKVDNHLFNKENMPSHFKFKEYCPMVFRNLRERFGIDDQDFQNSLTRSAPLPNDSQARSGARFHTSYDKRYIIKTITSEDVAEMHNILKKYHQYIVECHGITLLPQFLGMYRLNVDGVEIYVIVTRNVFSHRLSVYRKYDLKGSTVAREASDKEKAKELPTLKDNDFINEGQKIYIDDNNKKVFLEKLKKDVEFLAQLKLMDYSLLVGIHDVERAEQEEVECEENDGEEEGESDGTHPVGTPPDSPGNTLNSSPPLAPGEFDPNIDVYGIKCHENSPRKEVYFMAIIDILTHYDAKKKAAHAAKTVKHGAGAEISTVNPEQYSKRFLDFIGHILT
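Reactions run in 0.038 M HEPES pH 7.4, 0.28 mM EGTA, 0.1% CHAPS and 5% DMSO, with PI5P4Kalpha, substrate, compound and 5 microM ATP final, one hour at room temperature. Readout is ADP-Glo luminescence.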
L3MBTL1 inh: L3MBTL1 (human) inhibition; AlphaScreen L3MBTL1–H3K9me1 peptide binding; Potency, µM (highest dose often 57.1 µM), for the others: at the top dose activity, negative = inhibition, usual class: inhibitors; 230,000 tested, 0.66% active; AID 485360; also: potency is read from the fitted curve at half-maximal effect; % is scaled to controls: 0 for no effect and ±100 for the full control effect; nearly all actives have a fitted effect of over 60% in size
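AlphaScreen assay: L3MBTL1 (50 nM final) was preincubated 30 min at room temperature with biotinylated H3(1-15)K9me1 peptide (75 nM final), then 30 min with library compounds; streptavidin donor and nickel chelate acceptor beads (10 ug/mL final) added, 30 min dark.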
BAZ2B block: blocks human BAZ2B; 360,000 tested, 4.4% active; AID 504333; AlphaScreen BAZ2B-H3K14Ac peptide displacement; Q9UIF8; Potency, µM (doses to about 114 µM), without a hit: top-dose activity change, negative = inhibition, most hits filed as inhibitors; also: potency is read from the fitted curve at half-maximal effect; % is scaled to controls: 0 for no effect and ±100 for the full control effect; nearly all actives have a fitted effect of over 60% in size
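Compounds, titrated to a top concentration of 110 uM, were incubated 30 min at room temperature with preformed BAZ2B/acetyl-K14 H3 peptide complex (50 nM each). Proximity signal was measured by AlphaScreen after 20 min with beads.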
HP1b chromo inh: inhibitors of HP1-beta chromodomain binding to methylated histone tails. AlphaScreen HP1-beta / biotin-H3K9me3 peptide binding. Potency, µM (highest dose often 114 µM), for the others: top-dose activity change, negative = inhibition, most hits filed as inhibitors. 390,000 tested, 0.56% active. AID 540317; also: potency is read from the fitted curve at half-maximal effect; nearly all actives have a fitted effect of over 70% in size
Target sequence (P83916 whole entry, looked up): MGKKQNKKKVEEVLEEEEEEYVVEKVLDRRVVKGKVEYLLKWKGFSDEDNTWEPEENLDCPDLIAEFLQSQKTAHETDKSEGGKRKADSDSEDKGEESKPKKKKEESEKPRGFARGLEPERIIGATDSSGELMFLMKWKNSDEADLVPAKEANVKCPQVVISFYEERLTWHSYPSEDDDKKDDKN
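HP1-beta protein (50 nM final) preincubated 30 min at room temperature with biotinylated H3(1-18)K9me3 peptide (50 nM) in PBS pH 7.4, 0.01% Tween-20, then compound added for 30 min. AlphaScreen streptavidin donor/nickel chelate acceptor beads (10 ug/mL final), 30 min dark, luminescence read.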
G9a block: G9a (human) methyltransferase inhibition; G9a H3K9 monomethylation, AlphaScreen, 2 h; 350,000 tested, 8.8% active; Potency, µM (titrated, usually from 102 µM), for the others: at the highest dose activity, negative = inhibition, hits mostly inhibitors; also: potency is read from the fitted curve at half-maximal effect; % is scaled to controls: 0 for no effect and ±100 for the full control effect; nearly all actives have a fitted effect of over 75% in size
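Enzyme 20 nM + cpd, 15 min RT; add b-H3K9 pep 500 nM / SAM 20 uM; 2 h RT; anti-H3K9me1 Ab 0.5 ug/mL + SA donor / anti-rabbit acceptor beads 20 ug/mL each, 10 min; AlphaScreen read.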
Starred values were filed as active, the others as inactive; ? = inconclusive; . = not tested or not shown; [ ] = remark or other dose. Unless noted, calls follow the shape of the dose curve; as a rule, active = well fitted inhibition curve with a large enough effect; inconclusive = small, poorly fitted or top-dose-only effect; inactive = no such curve, though single readings can be large or run the other way.

SMILES	JMJD2A Tudor inh	PI5P4K alpha inh	L3MBTL1 inh	BAZ2B block	HP1b chromo inh	G9a block
COc1cc(Cl)c(C)cc1NC(=O)CCc1nc2cccnc2n1-c1ccccc1	-35%	.	.	-38%	9%	-42%[59 µM]
CCOC(=O)c1c(C)c(-c2ccccc2)n(CC(=O)NCCc2cccc(C)c2)c1C	-20%	.	.	-1%	4%	4%[59 µM]
CC1(C(=O)OCC(=O)Nc2ccc(C(N)=O)cc2)CC1(Cl)Cl (centres undefined)	10%	2	.	-11%	37%	-16%
COc1ccc(S(=O)(=O)NCCc2csc(-c3ccc(F)cc3)n2)cc1	-10%	.	.	8%	28%[57 µM]	25%[59 µM]
COc1cccc(Nc2nc(-c3sc(C)nc3C)cs2)c1	?	1	-4%	?	-11%	.
S=c1[nH]nc(COc2ccccc2)n1/N=C/c1cccc(Cl)c1Cl	?	-4	.	-19%	-6%	?
O=c1[nH]c(Nc2ccccn2)cc2ccccc12	-4%	3	.	.	28%	.
COc1ccccc1CNC(=O)N/C=C/c1ccc(Cl)cc1	-35%	1	5%	-13%	-15%	32µM*
CCCCCC1(C)NC(=S)N(c2ccccc2)N1 (centres undefined)	50µM*	5	.	?	-7%	?
COc1ccccc1CNCC(=O)Nc1ccccc1-n1cccc1	22µM*	4	-22%	50µM*	?	10µM*
Cc1ccc(Sc2ccc(N3CCCC(C(=O)Nc4ccc(F)c(Cl)c4)C3)nn2)cc1 (centres undefined)	8%	.	.	3%	43%	-4%[59 µM]
Cc1ccc(-n2c(=O)c3c4c(sc3n3c(=S)[nH]nc23)CCC4)cc1	25µM*	-11	0%	-18%	36%	2.8µM*
Nc1nc2c(nc(Br)n2C2OC3COP(=O)(O)O[C@@H]3C2O)c(=O)[nH]1 (some centres undefined)	.	.	.	.	.	-11%[59 µM]
COC(=O)CCC(=O)Oc1ccc(OC(=O)CCC(=O)OC)cc1	.	.	0%	-2%	.	50µM*
CC(C)c1ccc2oc(=O)cc(CN3CCN(c4ccc(F)cc4)CC3)c2c1	-23%	2	-8%	-32%	-2%	50µM*
Cc1ccc(C(=O)Nc2ccccc2C(=O)NC(Cc2c[nH]c3ccccc23)C(=O)O)cc1 (centres undefined)	-23%	-4	5%	79µM*	-24%	23%[12.7 µM]
S=c1[nH]c(-c2ccccc2)cn1/N=C/c1ccccc1Br	-27%	-7	-22%	?	-11%	2.5µM*
O=C(c1ccc(CSc2nc3ccncc3n2Cc2cccc(F)c2)cc1)N1CCCCC1	-11%	.	.	2%	46%	-3%[59 µM]
O=S(=O)(Nc1nc2ccccc2s1)c1ccc(Cl)s1	-3%	.	.	1%	12%	?
O=C(Cn1nc(Cl)nc1Cl)Nc1ccccc1	0%	-1	-1%	1%	16%	50µM*
COc1ccc(N2CCN(C(=O)CN(Cc3ccccc3)S(C)(=O)=O)CC2)cc1	-21%	.	.	-28%	11%	50µM*
COc1ccc(-c2cn(-c3ccc(C)c(Cl)c3)c(=S)[nH]2)cc1OC	-15%	-28	.	-10%	-4%	50µM*
CCN(CC(=O)NCc1cccs1)C(=O)c1ccc(Cl)c(Cl)c1	-15%	-1	7%	.	18%	.
CCC(=O)c1ccc(OCC(=O)OCC(=O)N(C)CC(=O)Nc2ccc(F)cc2)cc1	-9%	-3	-1%	13%	18%	25%[0.501 µM]
CCOC(=O)c1ccc(NC(=O)CCn2ccc(C)n2)cc1	-11%	.	.	-2%	11%	13%[59 µM]
SMILES	JMJD2A Tudor inh	PI5P4K alpha inh	L3MBTL1 inh	BAZ2B block	HP1b chromo inh	G9a block
CCOc1ccc(CCNC(=O)c2cccc(-n3c(C)nc4cccnc43)c2C)cc1	0%	.	.	-1%	44%	3%[59 µM]
CCCCCOc1ccc(CSc2n[nH]c(C)n2)cc1	?	1	-4%	5%	-11%	.
COc1ccc(-c2cn3c(C)c(C(=O)NCCN4CCOCC4)sc3n2)cc1	?	3	0%	?	1%	40µM*
Cc1ccc(CNC(=O)c2ccc3c(O)c(S(=O)(=O)c4ccccc4)c(=O)[nH]c3c2)cc1	-11%	.	.	-16%	33%	-32%[59 µM]
COC(=O)c1sc(NC(=O)c2ccc([N+](=O)[O-])o2)c(C#N)c1C	?	-23	.	?	?	13µM*
O=C(NCCc1ccccc1)C1CCN(C(=O)c2ccc(F)cc2)CC1	3%	-7	1%	8%	30%	-11%
CCc1c(C)sc(NC(=S)N2CCN(C(=O)C3CCCO3)CC2)c1C(=O)OC (centres undefined)	?	-1	.	?	?	50µM*
C/C(=N/NC(=O)CNC(=O)c1ccncc1)c1ccc(Cl)cc1	-11%	-3	4%	-5%	7%	.
O=S1(=O)N=C(Sc2ccc3c(c2)OCCO3)c2ccccc21	-26%	.	.	.	.	.
O=C1C(=O)N(O)C2CCCCC2N1O (centres undefined)	?	-8	5%	?	21%	7.9µM*
Cc1cc(C)n(-c2nc3ccccc3nc2Nc2ccc(Cl)c(Cl)c2)n1	34%	.	.	20%	32%	31%[59 µM]
C/C(=N\NC(=O)C(N)=O)c1cccc([N+](=O)[O-])c1	?	-3	5%	?	33%	?
Cc1ccc(C(=O)CSc2nc3ccccc3c(=O)[nH]2)cc1	6%	-4	.	10%	28%	45µM*
COc1nc(OC)nc(Oc2ccc(Cl)cc2[N+](=O)[O-])n1	-18%	7	-4%	-8%	20%	-8%[59 µM]
CC(=O)N1CCN(C(=S)NC(=O)c2ccc(S(=O)(=O)N3CCOCC3)cc2)CC1	50µM*	-20	0%	50µM*	-27%	?
O=S(=O)(c1ccc2c(c1)N(Cc1ccc(Cl)cc1)C1CCCN21)N1CCOCC1 (centres undefined)	-15%	1	1%	-1%	1%	50µM*
CCC12CN3CC(C)(CN(C1)C3c1c[nH]c3ccccc13)C2=O (centres undefined)	-13%	.	.	-17%	45%	2%[59 µM]
Cc1ccc(CNC(=O)c2c(C)cc(=O)oc2C)cc1	-11%	.	2%	2%	22%	-48%
N#CCCn1c(=O)c(-c2cc(F)cc(F)c2)nc2cnc(N3CCOCC3)nc21	.	.	.	.	.	-5%[0.501 µM]
CCOC(=O)c1c(C)[nH]c(C)c1S(=O)(=O)N(C)CC(=O)N1CCN(c2ccccc2OC)CC1	-18%	.	.	-16%	29%	-25%[59 µM]

Screening data as filed in PubChem.
